Source: PubChem BioAssay (EPA / NIEHS)
Active and inactive are the calls of the source. Rule for the calls: active = hit-call score of the fitted dose curve at least 0.9, where 1 is the maximum; inactive = score below 0.9.

Each compound was assayed on Matrix Metallopeptidase 1 (MMP1), MMP1 (gene 4312) (assay: BSK_hDFCGF_MMP1: BioMAP Diversity Plus: hDFCGF Assay for Matrix Metallopeptidase 1 (MMP1) Biomarker Activity (AID 2283064)). Settings: primary human foreskin fibroblasts; actives raise or lower the signal.
Experimental: BSK_hDFCGF is a cell-based, multiplexed-readout assay that uses foreskin fibroblast, a human skin primary cell, with measurements taken at 24 hours after chemical dosing in a 96-well plate.BSK_hDFCGF_MMP1 is an assay component measured in the BSK_hDFCGF assay. It measures MMP-1 antibody related to regulation of gene expression using ELISA technology.Data from the assay component BSK_hDFCGF_MMP1 was analyzed into 1 assay endpoint. This assay endpoint, BSK_hDFCGF_MMP1, was analyzed with bidirectional fitting relative to DMSO as the negative control and baseline of activity. Using a type of binding reporter, gain or loss-of-signal activity can be used to understand changes in the signaling as they relate to the gene MMP1. Furthermore, this assay endpoint can be referred to as a primary readout, because this assay has produced multiple assay endpoints where this one serves a signaling function. To generalize the intended target to other relatable targets, this assay endpoint is annotated to the protease intended target family, where the subfamily is matrix metalloproteinase.
The levels of cell surface (or secreted, indicated by the prefix "s") biomarker endpoints were measured by ELISA. Overt cytotoxicity to cells in confluent adherent cultures (all systems other than the BT system) was assessed by measuring total protein levels using sulforhodamine B (SRB) staining in parallel cultures at the time of biomarker measurements, indicated as SRB endpoints. For proliferation assays for adherent cell types, individual cell types are cultured at sub-confluence and relative cell numbers quantified by SRB staining at time points optimized for each system (48 h: 3C and CASM3C systems; 72 h: BT and HDF3CGF systems; 96 h: SAg system). SRB was performed by staining cells with 0.1% SRB after fixation with 10% TCA and reading wells at 560 nm.Viability and proliferation of PBMC (T cells) was quantified by Alamar Blue reduction for the SAg and BT systems. For PBMC viability (referred to as PBMC Cytotoxicity within the assay endpoint names), cells were plated (75,000/well in a 96-well plate) and then chemical samples added for 1 h before addition of activators, SEB and TSST-1 (20 ng/mL final concentration each). Cells were incubated for 90 h. Then, Alamar Blue (20 uL/well) (Invitrogen, Cat DAL1100) was added for 6 h, and the plates were read with a fluorescence microplate reader at 546/580 nm (excitation/emission). For PBMC proliferation, cells were plated and activated as above but incubated for only 16 h prior to addition of Alamar Blue. Plates were read after 6 h.

Structure (SMILES)	outcome	AC50
OCc1ccccc1	inactive	
CCCCCCCCN(C)C	inactive	
c1ccc2c(c1)-c1cccc3c1c-2cc1ccccc13		6.72 µM (active)
O=C(O)[C@H](O)[C@@H](O)C(=O)O	inactive	
COS(C)(=O)=O	inactive	
OC(Cn1cncn1)(Cn1cncn1)c1ccc(F)cc1F	inactive	
c1ccc(C(O[C@@H]2CCCN(CCc3ccc4c(c3)OCO4)C2)c2ccccc2)cc1	inactive	
O=S(=O)(O)CCC(F)(F)C(F)(F)C(F)(F)C(F)(F)C(F)(F)C(F)(F)F	inactive	
NC(=O)N1c2ccccc2C=Cc2ccccc21	inactive	
CCCCN1C(=O)[C@@H]([C@H](O)C2CCCCC2)NC(=O)C12CCN(Cc1ccc(Oc3ccc(C(=O)O)cc3)cc1)CC2		7.18 µM (active)
OCCNCCO	inactive	
Nc1ccn([C@@H]2O[C@H](CO)[C@@H](O)[C@@H]2O)c(=O)n1	inactive	
O=C(Cl)C(F)(F)C(F)(F)C(F)(F)C(=O)Cl	inactive	
CCc1cccc(CC)c1N	inactive	
OCCOCCOCCO	inactive	
OCCC(F)(F)C(F)(F)C(F)(F)C(F)(F)F	inactive	
c1ccc2ncccc2c1	inactive	
CCCC(CCC)C(=O)O	inactive	
CCCCCCCC/C=C\CCCCCCCC(=O)OC[C@@H](O)[C@H]1OC[C@H](O)[C@H]1O	inactive	
FC(F)=C(F)C(F)(F)C(F)(F)C(F)(F)C(F)(F)C(F)(F)C(F)(F)F	inactive	

Structure (SMILES)	outcome	AC50
O=C(NO)C1(NS(=O)(=O)c2ccc(Oc3ccc(F)cc3)cc2)CCOCC1	inactive	
CCCCC(CC)C(=O)OCCOCCOCCOC(=O)C(CC)CCCC (stereo not given)	inactive	
O=C(O)c1cccc(C[C@@H]2COc3ccc(OCc4nc5cc(F)ccc5s4)cc3[C@@H]2O)c1	inactive	
Cn1cc[nH]c1=S	inactive	
C[Si](C)(C)C(F)(F)C(F)(F)C(F)(F)F	inactive	
CCCc1ccccc1	inactive	
OC(CCl)CCl	inactive	
O=C1CN(N=Cc2ccc([N+](=O)[O-])o2)C(=O)N1	inactive	
FC(F)(F)C(F)(F)C(F)(F)C(F)(F)C(F)(F)C(F)(F)I	inactive	
CC1(C)C(=O)N(Cl)C(=O)N1Cl	inactive	
CC(C)c1nnc2ccc(-c3ocnc3-c3cc(F)ccc3F)cn12		0.385 µM (active)
Cc1nccn1-c1ccc(Sc2cccc(C3(C(N)=O)CCOCC3)c2)cc1		2.9 µM (active)
NC(N)=O	inactive	
CCCCCCCCCCCCCCCCOS(=O)(=O)O		16.6 µM (active)
FC(F)C(F)(F)COCC1CO1 (stereo not given)	inactive	
CCCCCCOC(=O)CC(CC(=O)OCCCCCC)(OC(=O)CCC)C(=O)OCCCCCC	inactive	
OCc1c[nH]c2ccccc12		0.655 µM (active)
CCCCCOC(C)=O	inactive	
O=S(=O)(O)c1ccc(N=Nc2c(O)ccc3cc(S(=O)(=O)O)ccc23)cc1	inactive	
NCC(F)(F)C(F)(F)C(F)(F)C(F)(F)F	inactive	
